# Article PMC7862700, “An all-to-all approach to the identification of sequence-specific readers for epigenetic DNA modifications on cytosine”
# How the values were obtained:
# Experiment in all cases: DAPPL (digital affinity profiling via proximity ligation, sequencing); 10 mM Tris-HCl pH 7.5, 50 mM NaCl, 1 mM DTT, 4% glycerol, room temperature, 30 min; GST-TFs on glutathione beads, 16-mer random dsDNA library, 0.1% formaldehyde crosslink after washing; high values mean tight binding
# FLI1 = molecular target: T1, FLI1 (Homo sapiens, UniProt Q01543 1-452); conditions: protein: recombinant; tags: N-terminal GST; dsDNA, one strand shown
# T1 sequence: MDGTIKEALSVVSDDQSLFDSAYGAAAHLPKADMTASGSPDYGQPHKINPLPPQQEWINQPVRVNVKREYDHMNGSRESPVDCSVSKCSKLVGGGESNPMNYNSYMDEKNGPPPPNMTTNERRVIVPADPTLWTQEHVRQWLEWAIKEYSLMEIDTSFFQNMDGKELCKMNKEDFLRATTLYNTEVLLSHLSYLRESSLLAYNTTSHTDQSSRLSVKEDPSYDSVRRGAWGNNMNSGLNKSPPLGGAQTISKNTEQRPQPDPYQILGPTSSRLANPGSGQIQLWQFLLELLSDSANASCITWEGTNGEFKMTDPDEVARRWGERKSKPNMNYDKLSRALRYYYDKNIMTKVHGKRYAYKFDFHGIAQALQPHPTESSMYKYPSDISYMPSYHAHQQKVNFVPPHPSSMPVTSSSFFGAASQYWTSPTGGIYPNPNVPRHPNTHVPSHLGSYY
# In short: (§1)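 GST fusions of human transcription factors were expressed in yeast and captured with glutathione beads. Once given DNA barcodes and pooled alongside a tag-only sample, they were incubated for 30 min at room temperature with 200 nmole of a random double-stranded 16-mer DNA library in Tris/NaCl/DTT/glycerol buffer, then washed, crosslinked (0.1% formaldehyde), proximity-ligated, PCR-amplified and sequenced on an Illumina NextSeq500. The binding signal of each hexamer is its read frequency for a factor divided by its frequency for the tag-only sample.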
# ELK1 = molecular target: T2, ELK1 (Homo sapiens, UniProt P19419 1-428); conditions: protein: recombinant; tags: N-terminal GST; dsDNA, one strand shown
# T2 sequence: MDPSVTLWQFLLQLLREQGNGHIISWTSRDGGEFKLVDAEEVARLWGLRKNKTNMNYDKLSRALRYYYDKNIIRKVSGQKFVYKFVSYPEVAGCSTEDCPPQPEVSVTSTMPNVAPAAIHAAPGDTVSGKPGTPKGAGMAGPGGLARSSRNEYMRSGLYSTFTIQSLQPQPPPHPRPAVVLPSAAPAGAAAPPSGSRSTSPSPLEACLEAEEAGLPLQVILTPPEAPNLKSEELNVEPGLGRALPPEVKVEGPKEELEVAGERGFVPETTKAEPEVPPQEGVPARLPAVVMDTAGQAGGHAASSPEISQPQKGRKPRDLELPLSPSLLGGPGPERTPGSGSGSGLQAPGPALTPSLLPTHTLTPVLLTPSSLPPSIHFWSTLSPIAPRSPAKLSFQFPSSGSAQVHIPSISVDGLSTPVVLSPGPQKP
# In short: as §1
# GABPA = molecular target: T3, GABPA (Homo sapiens, UniProt Q06546 1-454); conditions: protein: recombinant; tags: N-terminal GST; dsDNA, one strand shown
# T3 sequence: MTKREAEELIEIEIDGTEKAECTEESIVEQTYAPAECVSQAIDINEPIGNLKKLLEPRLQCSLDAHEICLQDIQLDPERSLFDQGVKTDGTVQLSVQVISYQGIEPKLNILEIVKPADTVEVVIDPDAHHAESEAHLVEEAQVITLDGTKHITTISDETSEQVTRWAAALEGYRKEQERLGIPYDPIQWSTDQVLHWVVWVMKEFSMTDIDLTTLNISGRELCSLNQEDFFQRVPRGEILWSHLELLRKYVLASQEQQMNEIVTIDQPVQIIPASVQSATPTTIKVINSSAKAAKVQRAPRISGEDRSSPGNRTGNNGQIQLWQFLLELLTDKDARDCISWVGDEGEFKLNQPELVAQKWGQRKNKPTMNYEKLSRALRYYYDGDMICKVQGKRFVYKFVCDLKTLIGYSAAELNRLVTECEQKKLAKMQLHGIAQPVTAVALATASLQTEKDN
# In short: as §1
# ERG = molecular target: T4, ERG (Homo sapiens, UniProt P11308 1-479); conditions: protein: recombinant; tags: N-terminal GST; dsDNA, one strand shown
# T4 sequence: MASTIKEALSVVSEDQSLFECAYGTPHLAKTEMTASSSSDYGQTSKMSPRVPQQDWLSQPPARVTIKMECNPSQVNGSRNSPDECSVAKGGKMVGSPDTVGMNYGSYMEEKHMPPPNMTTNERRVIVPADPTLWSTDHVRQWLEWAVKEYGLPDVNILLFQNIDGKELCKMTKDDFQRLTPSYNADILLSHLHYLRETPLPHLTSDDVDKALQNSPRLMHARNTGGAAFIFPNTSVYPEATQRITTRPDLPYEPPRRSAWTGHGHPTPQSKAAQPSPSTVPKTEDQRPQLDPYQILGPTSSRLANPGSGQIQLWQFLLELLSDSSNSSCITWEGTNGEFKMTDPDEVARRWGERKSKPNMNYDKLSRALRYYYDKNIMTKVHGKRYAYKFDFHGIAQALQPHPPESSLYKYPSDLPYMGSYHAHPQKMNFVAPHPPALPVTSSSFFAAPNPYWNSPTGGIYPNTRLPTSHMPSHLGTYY
# In short: as §1
# ELF1 = ELF1 (Homo sapiens, UniProt P32519 1-619); conditions: protein: recombinant; tags: N-terminal GST; dsDNA, one strand shown
# Sequence of ELF1 (P32519 whole entry): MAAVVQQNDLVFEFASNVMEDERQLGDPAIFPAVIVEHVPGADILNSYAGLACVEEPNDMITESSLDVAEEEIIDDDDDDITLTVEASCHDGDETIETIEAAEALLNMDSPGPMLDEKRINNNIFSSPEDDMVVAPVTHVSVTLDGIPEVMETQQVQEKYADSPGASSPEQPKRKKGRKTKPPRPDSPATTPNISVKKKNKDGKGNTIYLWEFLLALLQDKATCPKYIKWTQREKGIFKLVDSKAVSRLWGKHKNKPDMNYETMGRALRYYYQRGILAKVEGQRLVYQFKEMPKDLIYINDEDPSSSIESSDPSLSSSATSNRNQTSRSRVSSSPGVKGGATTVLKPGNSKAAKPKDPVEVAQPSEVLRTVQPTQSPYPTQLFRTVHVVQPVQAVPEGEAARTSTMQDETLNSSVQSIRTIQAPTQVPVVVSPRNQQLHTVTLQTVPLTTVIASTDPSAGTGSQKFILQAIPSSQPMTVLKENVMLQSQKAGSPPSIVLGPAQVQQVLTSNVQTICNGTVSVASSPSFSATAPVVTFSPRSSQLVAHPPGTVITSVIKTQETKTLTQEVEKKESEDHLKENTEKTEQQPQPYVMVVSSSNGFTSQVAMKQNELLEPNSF
# In short: as §1
# EHF = molecular target: T5, EHF (Homo sapiens, UniProt Q9NZC4 1-300); conditions: protein: recombinant; tags: N-terminal GST; dsDNA, one strand shown
# T5 sequence: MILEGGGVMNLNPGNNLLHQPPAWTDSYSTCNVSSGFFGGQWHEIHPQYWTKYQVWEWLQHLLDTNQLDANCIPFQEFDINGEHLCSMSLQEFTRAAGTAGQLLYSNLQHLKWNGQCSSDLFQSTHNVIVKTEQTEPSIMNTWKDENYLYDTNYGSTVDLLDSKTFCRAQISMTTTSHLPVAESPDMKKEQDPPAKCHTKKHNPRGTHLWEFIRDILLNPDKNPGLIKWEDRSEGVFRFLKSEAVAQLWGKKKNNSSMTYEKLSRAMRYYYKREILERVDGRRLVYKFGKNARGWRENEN
# In short: as §1
# SPI1 = SPI1 (Homo sapiens, UniProt P17947 1-270); conditions: protein: recombinant; tags: N-terminal GST; dsDNA, one strand shown
# In short: as §1
# SPIB = SPIB (Homo sapiens, UniProt Q01892 1-262); conditions: protein: recombinant; tags: N-terminal GST; dsDNA, one strand shown
# Sequence of SPIB (Q01892 whole entry): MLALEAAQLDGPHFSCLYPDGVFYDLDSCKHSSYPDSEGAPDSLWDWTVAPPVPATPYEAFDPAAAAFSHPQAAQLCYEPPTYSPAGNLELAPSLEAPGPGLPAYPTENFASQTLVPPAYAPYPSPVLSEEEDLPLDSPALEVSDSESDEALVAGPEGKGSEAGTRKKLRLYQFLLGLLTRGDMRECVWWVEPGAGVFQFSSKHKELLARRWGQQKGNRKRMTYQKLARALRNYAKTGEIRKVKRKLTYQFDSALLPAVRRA
# In short: as §1
# ELK3 = molecular target: T6, ELK3 (Homo sapiens, UniProt P41970 1-407); conditions: protein: recombinant; tags: N-terminal GST; dsDNA, one strand shown
# T6 sequence: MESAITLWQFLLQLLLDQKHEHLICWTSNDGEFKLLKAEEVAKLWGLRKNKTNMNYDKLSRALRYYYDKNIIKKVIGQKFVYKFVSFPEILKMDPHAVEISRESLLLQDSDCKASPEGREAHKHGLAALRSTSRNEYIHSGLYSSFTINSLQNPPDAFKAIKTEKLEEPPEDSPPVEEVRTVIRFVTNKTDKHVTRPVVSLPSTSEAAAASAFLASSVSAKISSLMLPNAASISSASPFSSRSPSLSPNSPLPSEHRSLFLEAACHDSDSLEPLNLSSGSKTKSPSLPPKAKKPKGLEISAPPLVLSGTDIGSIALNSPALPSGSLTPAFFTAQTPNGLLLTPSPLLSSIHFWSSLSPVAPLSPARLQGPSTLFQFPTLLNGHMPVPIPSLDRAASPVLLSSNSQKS
# In short: as §1
# FEV = molecular target: T7, FEV (Homo sapiens, UniProt Q99581 1-238); conditions: protein: recombinant; tags: N-terminal GST; dsDNA, one strand shown
# T7 sequence: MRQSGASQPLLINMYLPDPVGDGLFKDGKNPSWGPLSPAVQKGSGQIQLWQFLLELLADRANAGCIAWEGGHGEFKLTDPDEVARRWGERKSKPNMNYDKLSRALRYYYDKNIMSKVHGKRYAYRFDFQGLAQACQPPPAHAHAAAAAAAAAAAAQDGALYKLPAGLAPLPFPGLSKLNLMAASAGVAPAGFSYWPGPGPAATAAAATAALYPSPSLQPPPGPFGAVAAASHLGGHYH
# In short: as §1
# ETV5 = ETV5 (Homo sapiens, UniProt P41161 1-510); conditions: protein: recombinant; tags: N-terminal GST; dsDNA, one strand shown
# Sequence of ETV5 (P41161 whole entry): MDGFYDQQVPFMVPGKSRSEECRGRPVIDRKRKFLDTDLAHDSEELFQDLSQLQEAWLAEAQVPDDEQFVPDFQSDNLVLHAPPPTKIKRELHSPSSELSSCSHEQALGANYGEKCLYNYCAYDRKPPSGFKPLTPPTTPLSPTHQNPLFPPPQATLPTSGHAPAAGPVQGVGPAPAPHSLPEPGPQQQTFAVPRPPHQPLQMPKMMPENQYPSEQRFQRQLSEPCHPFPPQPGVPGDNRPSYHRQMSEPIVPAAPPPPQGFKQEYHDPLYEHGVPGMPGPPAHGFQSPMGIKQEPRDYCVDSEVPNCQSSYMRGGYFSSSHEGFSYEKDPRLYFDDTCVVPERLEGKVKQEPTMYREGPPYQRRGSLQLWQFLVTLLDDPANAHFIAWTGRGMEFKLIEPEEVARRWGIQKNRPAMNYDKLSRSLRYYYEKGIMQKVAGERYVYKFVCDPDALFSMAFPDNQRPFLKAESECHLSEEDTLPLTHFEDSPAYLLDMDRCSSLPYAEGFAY
# In short: as §1
# HSF1 = HSF1 (Homo sapiens, UniProt Q00613 1-529); conditions: protein: recombinant; tags: N-terminal GST; chain copies: 3; dsDNA, one strand shown
# Sequence of HSF1 (Q00613 whole entry): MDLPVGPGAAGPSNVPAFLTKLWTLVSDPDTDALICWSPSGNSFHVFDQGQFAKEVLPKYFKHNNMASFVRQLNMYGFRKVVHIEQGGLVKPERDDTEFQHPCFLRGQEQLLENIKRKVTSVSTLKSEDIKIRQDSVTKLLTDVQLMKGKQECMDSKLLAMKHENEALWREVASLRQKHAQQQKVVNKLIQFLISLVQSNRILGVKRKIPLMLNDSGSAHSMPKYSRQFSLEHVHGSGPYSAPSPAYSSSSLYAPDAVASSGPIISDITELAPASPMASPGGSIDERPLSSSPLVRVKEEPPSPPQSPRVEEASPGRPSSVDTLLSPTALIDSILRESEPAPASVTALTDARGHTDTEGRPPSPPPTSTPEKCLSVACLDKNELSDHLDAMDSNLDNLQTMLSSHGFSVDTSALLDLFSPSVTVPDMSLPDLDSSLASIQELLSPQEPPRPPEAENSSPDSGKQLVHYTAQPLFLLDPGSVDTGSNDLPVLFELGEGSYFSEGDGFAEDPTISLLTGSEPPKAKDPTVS
# In short: as §1
# SPIC = molecular target: T8, SPIC (Homo sapiens, UniProt Q8N5J4 1-248); conditions: protein: recombinant; tags: N-terminal GST; dsDNA, one strand shown
# T8 sequence: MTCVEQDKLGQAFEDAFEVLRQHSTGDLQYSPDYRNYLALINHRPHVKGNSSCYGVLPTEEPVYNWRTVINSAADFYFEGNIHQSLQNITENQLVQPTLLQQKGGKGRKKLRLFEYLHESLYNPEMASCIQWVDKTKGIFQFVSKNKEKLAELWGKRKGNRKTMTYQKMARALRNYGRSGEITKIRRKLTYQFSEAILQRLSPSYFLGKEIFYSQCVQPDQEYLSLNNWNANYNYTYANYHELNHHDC
# In short: as §1
# ELF4 = ELF4 (Homo sapiens, UniProt Q99607 1-663); conditions: protein: recombinant; tags: N-terminal GST; dsDNA, one strand shown
# Sequence of ELF4 (Q99607 whole entry): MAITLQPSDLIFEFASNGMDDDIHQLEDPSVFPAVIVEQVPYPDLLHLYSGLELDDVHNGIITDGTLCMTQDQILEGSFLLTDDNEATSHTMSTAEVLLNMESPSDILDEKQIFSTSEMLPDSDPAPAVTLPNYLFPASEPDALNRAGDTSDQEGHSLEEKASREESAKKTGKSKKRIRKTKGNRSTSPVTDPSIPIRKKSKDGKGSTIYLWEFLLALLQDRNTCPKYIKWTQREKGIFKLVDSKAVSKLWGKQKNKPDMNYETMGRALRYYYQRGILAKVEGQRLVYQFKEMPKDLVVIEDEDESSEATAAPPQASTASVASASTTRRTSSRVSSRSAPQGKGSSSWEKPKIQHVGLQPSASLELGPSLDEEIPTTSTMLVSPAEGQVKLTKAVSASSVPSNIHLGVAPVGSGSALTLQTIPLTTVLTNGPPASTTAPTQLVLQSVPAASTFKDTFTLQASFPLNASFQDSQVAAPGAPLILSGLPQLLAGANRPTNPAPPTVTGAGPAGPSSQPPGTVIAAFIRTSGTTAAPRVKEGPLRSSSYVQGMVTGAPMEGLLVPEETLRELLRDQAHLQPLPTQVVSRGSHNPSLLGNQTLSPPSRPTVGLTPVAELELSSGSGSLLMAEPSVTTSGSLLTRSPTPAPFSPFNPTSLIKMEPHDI
# In short: as §1
# ELK4 = molecular target: T9, ELK4 (Homo sapiens, UniProt P28324-2 1-405); conditions: protein: recombinant; tags: N-terminal GST; dsDNA, one strand shown
# T9 sequence: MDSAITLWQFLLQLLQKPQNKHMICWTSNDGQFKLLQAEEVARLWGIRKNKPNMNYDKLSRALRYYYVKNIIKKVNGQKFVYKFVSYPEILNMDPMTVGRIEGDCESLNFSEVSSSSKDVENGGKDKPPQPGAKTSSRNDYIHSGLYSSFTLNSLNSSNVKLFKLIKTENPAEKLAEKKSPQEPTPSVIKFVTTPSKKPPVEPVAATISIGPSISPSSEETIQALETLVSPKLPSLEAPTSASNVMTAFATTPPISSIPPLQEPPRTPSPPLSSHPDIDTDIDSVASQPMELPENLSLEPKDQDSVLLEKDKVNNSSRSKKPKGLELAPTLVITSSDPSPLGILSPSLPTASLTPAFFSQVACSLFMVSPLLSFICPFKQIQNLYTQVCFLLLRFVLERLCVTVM
# In short: as §1
# ETV2 = molecular target: T10, ETV2 (Homo sapiens, UniProt O00321 1-342); conditions: protein: recombinant; tags: N-terminal GST; dsDNA, one strand shown
# T10 sequence: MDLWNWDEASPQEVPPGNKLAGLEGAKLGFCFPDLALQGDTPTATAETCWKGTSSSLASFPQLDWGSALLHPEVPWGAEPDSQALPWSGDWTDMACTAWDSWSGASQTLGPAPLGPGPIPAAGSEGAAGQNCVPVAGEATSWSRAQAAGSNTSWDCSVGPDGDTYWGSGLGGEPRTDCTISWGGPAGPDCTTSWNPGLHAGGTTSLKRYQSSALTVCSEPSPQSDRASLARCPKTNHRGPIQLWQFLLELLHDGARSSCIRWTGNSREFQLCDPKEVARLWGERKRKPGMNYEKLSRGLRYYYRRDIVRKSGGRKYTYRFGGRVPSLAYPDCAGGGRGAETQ
# In short: as §1
# ELF3 = molecular target: T11, ELF3 (Homo sapiens, UniProt P78545 1-371); conditions: protein: recombinant; tags: N-terminal GST; dsDNA, one strand shown
# T11 sequence: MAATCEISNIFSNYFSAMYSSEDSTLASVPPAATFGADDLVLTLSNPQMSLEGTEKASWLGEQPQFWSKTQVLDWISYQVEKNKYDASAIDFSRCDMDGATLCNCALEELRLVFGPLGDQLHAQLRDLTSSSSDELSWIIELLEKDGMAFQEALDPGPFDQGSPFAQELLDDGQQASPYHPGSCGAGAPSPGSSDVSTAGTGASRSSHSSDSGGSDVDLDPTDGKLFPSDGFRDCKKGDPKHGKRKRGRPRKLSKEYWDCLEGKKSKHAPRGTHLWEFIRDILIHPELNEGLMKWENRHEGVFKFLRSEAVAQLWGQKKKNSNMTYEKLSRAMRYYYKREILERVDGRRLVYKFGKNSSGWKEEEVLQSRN
# In short: as §1
# ETV1 = ETV1 (Homo sapiens, UniProt P50549 1-477); conditions: protein: recombinant; tags: N-terminal GST; dsDNA, one strand shown
# Sequence of ETV1 (P50549 whole entry): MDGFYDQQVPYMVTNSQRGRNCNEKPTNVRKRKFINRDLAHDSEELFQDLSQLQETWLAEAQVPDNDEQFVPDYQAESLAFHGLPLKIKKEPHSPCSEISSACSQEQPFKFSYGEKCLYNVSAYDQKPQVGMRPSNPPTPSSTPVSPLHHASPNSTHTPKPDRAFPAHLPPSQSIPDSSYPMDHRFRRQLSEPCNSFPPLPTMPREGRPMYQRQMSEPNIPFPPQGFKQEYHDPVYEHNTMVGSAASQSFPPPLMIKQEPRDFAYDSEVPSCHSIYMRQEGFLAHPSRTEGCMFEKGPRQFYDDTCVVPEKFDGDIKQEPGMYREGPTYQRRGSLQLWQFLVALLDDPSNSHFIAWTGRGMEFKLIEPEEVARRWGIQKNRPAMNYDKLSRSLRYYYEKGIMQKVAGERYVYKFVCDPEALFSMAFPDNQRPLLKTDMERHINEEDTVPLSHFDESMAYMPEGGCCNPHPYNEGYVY
# In short: as §1
sequence,measurement,setting,value
CAATTG,binding signal,FLI1,"1.32 fold enrichment (6-mer frequency, TF over GST control)"
same,binding signal,ELK1,"1.19 fold enrichment (6-mer frequency, TF over GST control)"
same,binding signal,GABPA,"1.26 fold enrichment (6-mer frequency, TF over GST control)"
same,binding signal,ERG,"1.14 fold enrichment (6-mer frequency, TF over GST control)"
same,binding signal,ELF1,"1.28 fold enrichment (6-mer frequency, TF over GST control)"
same,binding signal,EHF,"1.27 fold enrichment (6-mer frequency, TF over GST control)"
same,binding signal,SPI1,"1.25 fold enrichment (6-mer frequency, TF over GST control)"
same,binding signal,SPIB,"1.16 fold enrichment (6-mer frequency, TF over GST control)"
same,binding signal,ELK3,"1.23 fold enrichment (6-mer frequency, TF over GST control)"
same,binding signal,FEV,"1.18 fold enrichment (6-mer frequency, TF over GST control)"
same,binding signal,ETV5,"1.2 fold enrichment (6-mer frequency, TF over GST control)"
same,binding signal,HSF1,"1.04 fold enrichment (6-mer frequency, TF over GST control)"
same,binding signal,SPIC,"1.28 fold enrichment (6-mer frequency, TF over GST control)"
same,binding signal,ELF4,"1.27 fold enrichment (6-mer frequency, TF over GST control)"
same,binding signal,ELK4,"1.04 fold enrichment (6-mer frequency, TF over GST control)"
same,binding signal,ETV2,"1.16 fold enrichment (6-mer frequency, TF over GST control)"
same,binding signal,ELF3,"1.32 fold enrichment (6-mer frequency, TF over GST control)"
same,binding signal,ETV1,"1.17 fold enrichment (6-mer frequency, TF over GST control)"
